Values joined by “and” are separate entries in the source; they are usually repeats but may differ in a detail not shown here. Equal values may be shown once. Where a structure was tested more than once in an assay, its records may differ in their call. Active and inactive are the calls of the source. The calls were made as follows: active = hit-call score of the fitted dose curve at least 0.9, where 1 is the maximum; inactive = score below 0.9.

In general, AC50 refers to the concentration giving half of the maximal activity seen.

In assay [1] the target is Transcription factor E2F1 (Homo sapiens) (UniProt Q01094). Briefly: ATG_E2F_CIS: Attagene CIS-FACTORIAL HepG2 Assay for human E2F Transcription Factor 1 (AID 2282935). The conditions noted are these: HepG2 Attagene cis-reporter, E2F reporter RNA transcripts; actives raise or lower the signal. In short, it runs like this:
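Transient MRTU transfection of HepG2; 24 h compound exposure; RNA → oligo(dT) RT → PCR → FAM label → HpaI cut → CE fluorescence. Gain/loss of signal fit against DMSO.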

The nature of assay [2]: ATG_E_Box_CIS: Attagene CIS-FACTORIAL HepG2 Assay for human Enhancer Box (E-box) (AID 2282936). Conditions: HepG2 E-box cis-reporter transcription, actives raise or lower the signal. In short, it runs like this:
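Transiently transfected HepG2, endogenous TF-driven reporters, 24 h dosing. Readout: RT-PCR plus capillary electrophoresis of fluorescent reporter fragments. Gain or loss of signal fitted bidirectionally against DMSO baseline.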

Assay [3] in a line: ATG_M_61_CIS: Attagene CIS-FACTORIAL HepG2 Assay for M61 Transcription Factor (Internal Marker) (AID 2282937). The conditions noted are these: HepG2 Attagene CIS-FACTORIAL M61 internal marker reporter; actives raise or lower the signal. In short, it runs like this:
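HepG2 cells transiently transfected with cis-element-driven multiple reporter transcription units, dosed for 24 h. Reporter mRNA measured by RT-PCR, 6-FAM primer-extension labelling, HpaI digestion and capillary electrophoresis; bidirectional fit versus DMSO baseline.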

The nature of assay [4]: ATG_EGR_CIS: Attagene CIS-FACTORIAL HepG2 Assay for human Early Growth Response 1 (EGR1) (AID 2282938). Conditions: HepG2 Attagene CIS-FACTORIAL EGR reporter mRNA; actives raise or lower the signal. In short, it runs like this:
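HepG2 cells transiently transfected with cis-promoter-driven multiplexed reporter transcription units; reporter mRNA measured 24 h after compound dosing by RT-PCR, 6-FAM primer extension, HpaI digestion and capillary electrophoresis. Bidirectional fit versus DMSO baseline.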

Assay [5] in a line: ATG_M_19_CIS: Attagene CIS-FACTORIAL HepG2 Assay for M19 Transcription Factor (Internal Marker) (AID 2282939). Conditions: HepG2 Attagene CIS-FACTORIAL M19 internal marker reporter; actives raise or lower the signal. In short, it runs like this:
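Chemical-treated HepG2 (24 h) with MRTU constructs; reporter transcripts detected by fluorescent RT-PCR fragment analysis on capillary electrophoresis. Internal background marker, DMSO as baseline.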

Assay [6] in a line: ATG_ERE_CIS: Attagene CIS-FACTORIAL HepG2 Assay for Estrogen Response Element (ERE) (AID 2282940). Conditions: HepG2 ERE cis-reporter, Attagene RNA transcript; actives raise or lower the signal. In short, it runs like this:
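Human liver cells (HepG2) bearing transiently transfected, promoter-regulated reporter units were exposed 24 h. Reporter mRNA induction was detected by capillary electrophoresis of labelled RT-PCR products and fitted bidirectionally to DMSO.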

Assay [7] in a line: ATG_Ets_CIS: Attagene CIS-FACTORIAL HepG2 Assay for human Erythroblast Transformation Specific (ETS) (AID 2282941). Conditions: HepG2 ETS cis-reporter transcription, actives raise or lower the signal. In short, it runs like this:
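Multiplexed reporter transcript profiling: HepG2, 24 h treatment, total RNA to cDNA, PCR, 6-FAM labelling, HpaI cut, capillary electrophoresis. Gain- or loss-of-signal fitted against DMSO.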

The target in assay [8] is Hepatocyte nuclear factor 3-beta (Homo sapiens) (UniProt Q9Y261). Kind of assay: ATG_FoxA2_CIS: Attagene CIS-FACTORIAL HepG2 Assay for human Forkhead box A2 (FOXA2) (AID 2282942). The conditions noted are these: HepG2 cis-reporter transcription factor activity, 24 h; actives raise or lower the signal. In short, it runs like this: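 HepG2 cells transiently transfected with multiple cis-regulated reporter transcription units, dosed for 24 h. Reporter mRNA measured by RT-PCR, 6-FAM labelling, HpaI digestion and capillary electrophoresis; bidirectional fitting against DMSO baseline.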

Assay [9] in a line: ATG_FoxO_CIS: Attagene CIS-FACTORIAL HepG2 Assay for human Forkhead box O (FoxO) (AID 2282943). The conditions noted are these: HepG2 Attagene cis-reporter, FoxO element, mRNA; actives raise or lower the signal. In short, it runs like this: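 HepG2 cells transiently transfected with cis-element-driven reporter units report endogenous FoxO activity. After 24 h chemical exposure, reporter mRNA quantified by RT-PCR, fluorescent labeling, HpaI digestion and capillary electrophoresis; bidirectional fit versus DMSO.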

Assay [10] can be described thus: ATG_GATA_CIS: Attagene CIS-FACTORIAL HepG2 Assay for human GATA Binding Protein (AID 2282944). Conditions: HepG2 GATA cis-element reporter, Attagene multiplex mRNA; actives raise or lower the signal. In short, it runs like this:
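Transfected cis-reporter HepG2 cells were treated with chemicals for 24 hours. Total RNA was then converted to cDNA, amplified with reporter-specific primers and analysed by fluorescent capillary electrophoresis, using DMSO-treated wells as baseline.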

Transcription factor E2F1 (Homo sapiens), sequence (Q01094 whole entry, looked up): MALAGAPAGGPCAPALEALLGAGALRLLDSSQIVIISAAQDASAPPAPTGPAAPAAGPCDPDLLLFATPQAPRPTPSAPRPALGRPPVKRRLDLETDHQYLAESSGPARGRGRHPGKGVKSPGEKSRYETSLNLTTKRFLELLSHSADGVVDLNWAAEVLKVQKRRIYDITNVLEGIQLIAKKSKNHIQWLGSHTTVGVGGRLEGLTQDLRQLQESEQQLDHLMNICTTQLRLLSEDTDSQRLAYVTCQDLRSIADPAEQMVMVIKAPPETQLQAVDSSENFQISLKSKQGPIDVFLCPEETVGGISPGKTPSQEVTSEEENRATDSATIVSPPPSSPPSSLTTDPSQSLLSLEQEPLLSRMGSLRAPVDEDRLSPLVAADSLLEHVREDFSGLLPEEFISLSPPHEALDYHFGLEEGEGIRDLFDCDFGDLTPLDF
Hepatocyte nuclear factor 3-beta (Homo sapiens), sequence (Q9Y261 whole entry, looked up): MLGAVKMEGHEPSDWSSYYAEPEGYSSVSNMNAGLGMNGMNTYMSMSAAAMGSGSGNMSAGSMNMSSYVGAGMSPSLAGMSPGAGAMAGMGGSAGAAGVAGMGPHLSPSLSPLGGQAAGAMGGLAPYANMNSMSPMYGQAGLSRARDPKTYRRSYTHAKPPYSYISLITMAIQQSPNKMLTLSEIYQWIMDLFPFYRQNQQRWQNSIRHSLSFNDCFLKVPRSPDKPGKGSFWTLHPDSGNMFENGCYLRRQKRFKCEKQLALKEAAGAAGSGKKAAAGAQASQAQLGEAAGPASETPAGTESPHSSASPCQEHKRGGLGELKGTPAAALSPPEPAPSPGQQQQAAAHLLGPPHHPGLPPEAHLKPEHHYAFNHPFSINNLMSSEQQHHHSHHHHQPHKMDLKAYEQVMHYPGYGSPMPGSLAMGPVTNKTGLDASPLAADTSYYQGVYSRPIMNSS

Consider `CCNc1nc(Cl)nc(NC(C)C)n1`, for which the call in assay [1], in assay [2], in assay [3], in [4], in [5] and in assay [6] was inactive. In addition, the result in assay [7], in [8], in assay [9] and in assay [10] was inactive.
As for `N#Cc1nn(-c2c(Cl)cc(C(F)(F)F)cc2Cl)c(N)c1S(=O)C(F)(F)F` (stereo not drawn), the molecule was called inactive in assay [1], in [2], in assay [3], in [4], in assay [5] and in [6]. The result in assay [7], in assay [8], in assay [9] and in assay [10] was inactive. For the same molecule, the AC50 in [2] was 29 µM (active); in [4], 35.8 µM (active).
Consider `CCCCC(CC)COC(=O)c1ccccc1C(=O)OCC(CC)CCCC` (stereo not drawn), for which the result in [1], in assay [2], in assay [3], in [4], in assay [5] and in assay [6] was inactive. Also, the molecule was classed as inactive in assay [7], in [8], in [9] and in [10].
With `C#CCOS(=O)OC1CCCCC1Oc1ccc(C(C)(C)C)cc1` (stereo not drawn), the outcome in assay [1], in [2], in assay [3], in assay [5], in assay [6] and in [7] was inactive. Also, the result in assay [8], in assay [9] and in assay [10] was inactive. For the same molecule, the AC50 in assay [4] is 1.46 µM (active).
For the molecule `OC(c1ccc(Cl)cc1)(c1cncnc1)c1ccccc1Cl` (stereo not drawn), the molecule was classed as inactive in assay [1], in assay [2], in assay [3], in assay [4], in assay [5] and in assay [6]. For the same molecule, the molecule was called inactive in assay [7], in assay [8], in assay [9] and in assay [10]. Also, the results for the AC50 in assay [2], in assay [6] and in assay [10] were 2.6 µM (active), 3.79 µM (active) and 12.9 µM (active), respectively.
As to `CCOC(=O)CC(SP(=S)(OC)OC)C(=O)OCC` (stereo not drawn), the result in assay [1], in assay [2], in assay [3], in assay [4], in assay [5] and in [7] was inactive. The molecule was classed as inactive in assay [8], in assay [9] and in assay [10]. In addition, the AC50 in [4] is 100 µM (active); in assay [6], 100 µM (active) and 27 µM (active).
Regarding `CCOC(=O)C(Cl)Cc1cc(-n2nc(C)n(C(F)F)c2=O)c(F)cc1Cl` (stereo not drawn), the molecule was classed as inactive in assay [1], in [2], in assay [3], in assay [4], in [5] and in [7]. The result in assay [8], in [9] and in [10] was inactive. Further, the AC50 in [6] was 50 µM (active).
For `Oc1ccccc1-c1ccccc1`, the outcome in assay [1], in [2], in [3], in assay [4], in assay [5] and in assay [6] was inactive. In addition, the molecule was classed as inactive in assay [7], in [8], in assay [9] and in [10]. The AC50 in assay [4] was 62.4 µM (active); in assay [6], 13.1 µM (active).
Take `CC(Oc1ccc(Cl)cc1Cl)C(=O)O` (stereo not drawn): the molecule was called inactive in [1], in assay [2], in assay [3], in assay [4], in assay [5] and in assay [6]. Moreover, the molecule was called inactive in assay [7], in [8], in [9] and in assay [10].
Regarding `Cc1ccc(-c2c(Cl)nc(C#N)n2S(=O)(=O)N(C)C)cc1`, the molecule was classed as inactive in [1], in assay [2], in assay [3], in assay [4], in assay [5] and in assay [6]. Besides, the outcome in assay [7], in [8], in assay [9] and in assay [10] was inactive.
Consider `CC(C)(C)c1ccc(CSc2cnn(C(C)(C)C)c(=O)c2Cl)cc1`, for which the molecule was called inactive in [1], in assay [2], in assay [3], in assay [5], in assay [7] and in assay [8]. For the same molecule, the outcome in assay [9] and in [10] was inactive. For the same molecule, the values for the half-maximal activity concentration (AC50) in assay [4] and in assay [6] were 0.128 µM (active) and 5.23 µM (active), respectively.
For the molecule `COc1nc(C)nc(NC(=O)NS(=O)(=O)c2ccccc2Cl)n1`, the call in assay [1], in assay [2], in assay [3], in [4], in assay [5] and in assay [6] was inactive. Further, the molecule was classed as inactive in assay [7], in assay [8], in assay [9] and in assay [10].
Consider `COc1cnc(OC)n2nc(NS(=O)(=O)c3c(OCC(F)F)cccc3C(F)(F)F)nc12`, for which the result in assay [1], in assay [2], in [3], in [4], in assay [5] and in assay [6] was inactive. For the same molecule, the molecule was classed as inactive in assay [7], in assay [8], in assay [9] and in assay [10].
For the molecule `O=C(Nc1ccccc1)Nc1ccnc(Cl)c1`, the molecule was classed as inactive in assay [1], in assay [2], in assay [3], in assay [5], in assay [6] and in [7]. The outcome in [8] and in assay [10] was inactive. The AC50 in assay [4] was 50 µM (active); in assay [9] it was 13 µM (active).
Regarding `COP(=S)(OC)Oc1nc(Cl)c(Cl)cc1Cl`, the molecule was called inactive in assay [1], in assay [2], in [3], in assay [4], in assay [5] and in assay [7]. The call in [8], in [9] and in assay [10] was inactive. In assay [6], the AC50 was 33.5 µM (active).
Turning to `CON(C)C(=O)Nc1ccc(Cl)c(Cl)c1`, the molecule was called inactive in [1], in [2], in assay [3], in [4], in [5] and in assay [6]. In addition, the molecule was called inactive in assay [7], in [8], in [9] and in [10].
Consider `COC(=O)c1ccccc1C(=O)OC`, for which the molecule was classed as inactive in assay [1], in assay [2], in assay [3], in assay [4], in [5] and in assay [6]. In addition, the outcome in assay [7], in assay [8], in assay [9] and in [10] was inactive.
Regarding `COc1nc(NC(C)C)nc(NC(C)C)n1`, the molecule was called inactive in assay [1], in assay [2], in assay [3], in assay [4], in assay [5] and in assay [6]. Further, the molecule was classed as inactive in assay [7], in assay [8], in [9] and in assay [10].
In the case of `CC(C)Oc1cc(-n2nc(C(C)(C)C)oc2=O)c(Cl)cc1Cl`, the molecule was called inactive in assay [1], in assay [2], in assay [3], in assay [4], in assay [5] and in assay [7]. The call in [8], in assay [9] and in assay [10] was inactive. Besides, in assay [6], the AC50 is 12.8 µM (active).
